Inconclusive results are not listed. The source made the active and inactive calls. How the source made its calls: active means hit-call score of the fitted dose curve at least 0.9, where 1 is the maximum; inconclusive means response in the unintended direction; inactive means score below 0.9.
Assays:
[1] = biological target: human Dual Specificity Protein Phosphatase 3 (DUSP3), DUSP3 (gene 1845) (UniProt P51452); assay: NVS_ENZ_hDUSP3: NovaScreen (NVS) Enzymatic Assay for human Dual Specificity Protein Phosphatase 3 (DUSP3) (AID 2283152);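 further: phosphatase activity of recombinant human DUSP3 on a fluorogenic substrate without cells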
Procedure, shortened: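 Cell-free assay with recombinant human DUSP3 and fluorogenic substrate, read by fluorescence intensity. Primary screen ran duplicate at 25 uM; actives followed up in concentration series; loss of signal versus DMSO scored.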

[2] = biological target: human Esterase Plasma (ES), BCHE (gene 590) (UniProt P06276); assay: NVS_ENZ_hES: NovaScreen (NVS) Enzymatic Assay for human Esterase Plasma (ES) (AID 2283157)
Procedure, shortened: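 Esterase from human plasma, cell-free, colorimetric absorbance read 0.25 h after dosing. Screened at 25 uM in duplicate, with threshold-passing chemicals run in concentration-response up to 50 uM; loss of signal fitted versus DMSO.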

[3] = biological target: human Elastase, ELANE (gene 1991) (UniProt P08246); assay: NVS_ENZ_hElastase: NovaScreen (NVS) Enzymatic Assay for human Elastase (AID 2283153)
Procedure, shortened: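 Cell-free elastase from human neutrophils, 1.5 h after dosing, activity read by absorbance. Primary screen in duplicate at 25 uM; hits (e.g., 30% inhibition) rerun in singleton concentration-response up to 50 uM, fitted versus DMSO.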

[4] = biological target: human Ephrin type-A Receptor 1 (EphA1), EPHA1 (gene 2041) (UniProt P21709); assay: NVS_ENZ_hEphA1: NovaScreen (NVS) Enzymatic Assay for human Ephrin type-A Receptor 1 (EphA1) (AID 2283158);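 further: activity is signal loss versus DMSO meaning EphA1 kinase inhibition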
Procedure, shortened: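 Cell-free kinase activity with recombinant protein, 1 hour after dosing; product separated by electrophoretic mobility shift, fluorescence read. Primary screen at 25 uM in duplicate; hits run as concentration-response up to 50 uM, relative to DMSO.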

[5] = biological target: Glycogen synthase kinase-3 beta (Homo sapiens) (UniProt P49841); assay: NVS_ENZ_hGSK3b: NovaScreen (NVS) Enzymatic Assay for human Glycogen Synthase Kinase-3 beta (GSK3b) (AID 2283165)
Procedure, shortened: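 Recombinant enzyme with specific fluorescent substrate, 1 h, product separated by electrophoretic mobility shift. Primary duplicate screen at 25 uM; actives (e.g. 30% inhibition) followed in singleton concentration-response to 50 uM. Signal loss fitted versus DMSO.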

[6] = biological target: human Janus Kinase 2 (Jak2), JAK2 (gene 3717) (UniProt O60674); assay: NVS_ENZ_hJak2: NovaScreen (NVS) Enzymatic Assay for human Janus Kinase 2 (Jak2) (AID 2283169)
Procedure, shortened: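 Cell-free recombinant human JAK2 enzyme activity assay, fluorescence/electrophoretic mobility shift read 1 h after dosing. Screened in duplicate at 25 uM, then concentration-response up to 50 uM; activity as signal loss relative to DMSO.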

[7] = biological target: human Insulin Receptor (InsR), INSR (gene 3643) (UniProt P06213); assay: NVS_ENZ_hInsR: NovaScreen (NVS) Enzymatic Assay for human Insulin Receptor (InsR) (AID 2283168)
Procedure, shortened: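 Fluorescent substrate phosphorylation by recombinant kinase, product resolved by electrophoretic mobility shift, read 1 h after dosing. Screened in duplicate at 25 uM; hits (e.g., 30% inhibition) run in concentration-response to 50 uM; DMSO as baseline.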

[8] = biological target: Histone deacetylase 3 (Homo sapiens) (UniProt O15379); assay: NVS_ENZ_hHDAC3: NovaScreen (NVS) Enzymatic Assay for human Histone Deacetylase 3 (HDAC3) (AID 2283163)
Procedure, shortened: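 Recombinant human HDAC3 with fluorescent substrate, 1 h after dosing; product separated from substrate by electrophoretic mobility shift and read by fluorescence. Primary screen at 25 uM in duplicate; actives (e.g. ≥30% inhibition) retested in concentration-response up to 50 uM.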

[9] = biological target: human FYN Proto-Oncogene, Src family Tyrosine Kinase (Fyn), FYN (gene 2534) (UniProt P06241); assay: NVS_ENZ_hFyn: NovaScreen (NVS) Enzymatic Assay for human FYN Proto-Oncogene, Src family Tyrosine Kinase (Fyn) (AID 2283161)
Procedure, shortened: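 Recombinant enzyme with fluorescent substrate, product separated by electrophoretic mobility shift; read 1 h after dosing. Duplicate 25 uM single-point screen, actives retested in concentration series; loss of signal vs DMSO.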

[10] = biological target: human c-Jun N-terminal Kinases (JNK2), MAPK9 (gene 5601) (UniProt P45984); assay: NVS_ENZ_hJNK2: NovaScreen (NVS) Enzymatic Assay for human c-Jun N-terminal Kinases (JNK2) (AID 2283171)
Procedure, shortened: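 Cell-free recombinant human JNK2 activity assay; fluorescent substrate and product separated by electrophoretic mobility shift, read 1 h after dosing. Primary duplicate screen at 25 uM; actives run in concentration-response up to 50 uM, relative to DMSO.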

Glycogen synthase kinase-3 beta (Homo sapiens), sequence (P49841 whole entry, looked up): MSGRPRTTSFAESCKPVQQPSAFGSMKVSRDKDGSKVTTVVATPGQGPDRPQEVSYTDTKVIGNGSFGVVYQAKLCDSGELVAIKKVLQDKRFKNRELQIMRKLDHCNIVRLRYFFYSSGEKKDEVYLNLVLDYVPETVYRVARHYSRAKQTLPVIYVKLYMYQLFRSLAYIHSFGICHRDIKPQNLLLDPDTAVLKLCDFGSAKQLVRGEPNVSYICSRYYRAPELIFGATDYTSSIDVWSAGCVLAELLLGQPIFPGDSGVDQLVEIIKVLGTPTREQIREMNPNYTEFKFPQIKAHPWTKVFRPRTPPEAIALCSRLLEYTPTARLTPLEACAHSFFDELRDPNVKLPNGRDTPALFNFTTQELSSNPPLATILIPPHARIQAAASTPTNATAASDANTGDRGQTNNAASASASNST
human Dual Specificity Protein Phosphatase 3 (DUSP3), DUSP3 (gene 1845), sequence (P51452 whole entry, looked up): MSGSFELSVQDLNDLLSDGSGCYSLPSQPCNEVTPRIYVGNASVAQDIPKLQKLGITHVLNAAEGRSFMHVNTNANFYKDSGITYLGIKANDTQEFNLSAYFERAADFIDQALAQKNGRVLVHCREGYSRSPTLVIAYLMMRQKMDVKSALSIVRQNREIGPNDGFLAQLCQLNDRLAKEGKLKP
human Elastase, ELANE (gene 1991), sequence (P08246 whole entry, looked up): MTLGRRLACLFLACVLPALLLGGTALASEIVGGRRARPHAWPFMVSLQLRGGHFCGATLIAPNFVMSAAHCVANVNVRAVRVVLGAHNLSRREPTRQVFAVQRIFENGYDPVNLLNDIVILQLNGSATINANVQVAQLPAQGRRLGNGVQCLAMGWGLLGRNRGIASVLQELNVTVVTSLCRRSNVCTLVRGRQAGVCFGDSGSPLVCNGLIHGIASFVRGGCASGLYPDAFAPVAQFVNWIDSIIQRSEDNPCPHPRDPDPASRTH
human Janus Kinase 2 (Jak2), JAK2 (gene 3717), sequence (O60674 whole entry, looked up): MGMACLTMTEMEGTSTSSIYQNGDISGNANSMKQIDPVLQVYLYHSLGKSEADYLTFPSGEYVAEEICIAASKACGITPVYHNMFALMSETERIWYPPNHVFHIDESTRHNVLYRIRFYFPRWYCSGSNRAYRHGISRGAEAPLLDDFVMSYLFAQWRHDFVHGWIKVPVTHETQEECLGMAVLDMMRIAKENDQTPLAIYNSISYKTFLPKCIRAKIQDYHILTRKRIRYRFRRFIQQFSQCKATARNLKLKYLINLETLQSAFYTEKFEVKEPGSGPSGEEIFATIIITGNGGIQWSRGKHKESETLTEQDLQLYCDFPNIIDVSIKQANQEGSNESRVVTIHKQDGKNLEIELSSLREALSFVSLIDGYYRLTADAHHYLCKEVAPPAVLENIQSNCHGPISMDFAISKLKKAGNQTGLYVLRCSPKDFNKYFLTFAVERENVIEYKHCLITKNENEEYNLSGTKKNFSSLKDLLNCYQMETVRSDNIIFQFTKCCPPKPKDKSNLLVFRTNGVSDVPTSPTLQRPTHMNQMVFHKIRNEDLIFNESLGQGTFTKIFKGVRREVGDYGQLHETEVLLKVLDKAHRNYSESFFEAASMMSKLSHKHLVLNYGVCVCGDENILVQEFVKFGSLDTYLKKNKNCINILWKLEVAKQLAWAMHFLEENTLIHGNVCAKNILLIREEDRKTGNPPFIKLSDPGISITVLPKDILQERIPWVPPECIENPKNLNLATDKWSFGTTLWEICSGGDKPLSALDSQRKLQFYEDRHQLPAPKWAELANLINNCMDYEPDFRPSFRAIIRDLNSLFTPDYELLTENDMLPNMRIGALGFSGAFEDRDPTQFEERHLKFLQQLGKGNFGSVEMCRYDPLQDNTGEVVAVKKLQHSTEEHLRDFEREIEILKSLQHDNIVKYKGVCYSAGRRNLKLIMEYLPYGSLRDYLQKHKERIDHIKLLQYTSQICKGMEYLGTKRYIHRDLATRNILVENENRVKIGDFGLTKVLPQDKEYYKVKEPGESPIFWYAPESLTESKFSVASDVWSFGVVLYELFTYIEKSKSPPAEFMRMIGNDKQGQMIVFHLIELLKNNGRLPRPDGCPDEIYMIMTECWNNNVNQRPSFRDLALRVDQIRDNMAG
Histone deacetylase 3 (Homo sapiens), sequence (O15379 whole entry, looked up): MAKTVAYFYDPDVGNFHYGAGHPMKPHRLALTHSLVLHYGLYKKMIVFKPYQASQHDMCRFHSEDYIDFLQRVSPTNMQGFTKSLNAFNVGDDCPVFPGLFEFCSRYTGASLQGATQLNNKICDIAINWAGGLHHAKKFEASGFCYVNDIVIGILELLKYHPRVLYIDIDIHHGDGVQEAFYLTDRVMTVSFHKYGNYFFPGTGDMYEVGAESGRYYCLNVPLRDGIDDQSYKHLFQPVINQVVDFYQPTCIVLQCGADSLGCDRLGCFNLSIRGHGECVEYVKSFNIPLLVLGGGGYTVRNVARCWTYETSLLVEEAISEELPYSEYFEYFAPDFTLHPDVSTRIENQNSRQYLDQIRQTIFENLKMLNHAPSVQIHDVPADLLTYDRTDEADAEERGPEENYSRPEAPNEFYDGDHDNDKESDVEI
human Ephrin type-A Receptor 1 (EphA1), EPHA1 (gene 2041), sequence (P21709 whole entry, looked up): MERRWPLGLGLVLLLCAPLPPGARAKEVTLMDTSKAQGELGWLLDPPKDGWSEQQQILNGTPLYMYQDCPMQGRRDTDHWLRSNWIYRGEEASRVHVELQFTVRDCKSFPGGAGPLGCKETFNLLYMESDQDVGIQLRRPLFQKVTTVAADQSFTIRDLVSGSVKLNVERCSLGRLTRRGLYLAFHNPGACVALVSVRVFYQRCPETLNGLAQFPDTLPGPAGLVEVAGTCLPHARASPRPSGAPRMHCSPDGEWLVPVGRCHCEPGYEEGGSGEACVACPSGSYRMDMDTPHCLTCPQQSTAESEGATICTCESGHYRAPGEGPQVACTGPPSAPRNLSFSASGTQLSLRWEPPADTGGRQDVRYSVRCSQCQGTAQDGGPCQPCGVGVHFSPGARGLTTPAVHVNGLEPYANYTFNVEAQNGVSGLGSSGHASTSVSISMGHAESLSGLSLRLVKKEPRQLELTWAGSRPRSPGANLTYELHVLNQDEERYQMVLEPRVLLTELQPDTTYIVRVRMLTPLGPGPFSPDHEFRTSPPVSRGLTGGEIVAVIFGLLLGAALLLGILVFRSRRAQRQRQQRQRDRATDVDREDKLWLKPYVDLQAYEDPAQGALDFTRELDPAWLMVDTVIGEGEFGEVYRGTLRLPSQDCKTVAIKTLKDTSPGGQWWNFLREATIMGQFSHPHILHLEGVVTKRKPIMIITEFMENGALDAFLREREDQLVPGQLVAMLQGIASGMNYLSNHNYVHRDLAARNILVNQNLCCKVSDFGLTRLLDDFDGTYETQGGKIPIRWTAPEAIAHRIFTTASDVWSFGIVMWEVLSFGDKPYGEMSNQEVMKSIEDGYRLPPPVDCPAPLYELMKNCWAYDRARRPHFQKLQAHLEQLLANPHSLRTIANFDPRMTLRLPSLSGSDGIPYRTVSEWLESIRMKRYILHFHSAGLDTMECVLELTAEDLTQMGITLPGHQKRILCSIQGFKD
human Esterase Plasma (ES), BCHE (gene 590), sequence (P06276 whole entry, looked up): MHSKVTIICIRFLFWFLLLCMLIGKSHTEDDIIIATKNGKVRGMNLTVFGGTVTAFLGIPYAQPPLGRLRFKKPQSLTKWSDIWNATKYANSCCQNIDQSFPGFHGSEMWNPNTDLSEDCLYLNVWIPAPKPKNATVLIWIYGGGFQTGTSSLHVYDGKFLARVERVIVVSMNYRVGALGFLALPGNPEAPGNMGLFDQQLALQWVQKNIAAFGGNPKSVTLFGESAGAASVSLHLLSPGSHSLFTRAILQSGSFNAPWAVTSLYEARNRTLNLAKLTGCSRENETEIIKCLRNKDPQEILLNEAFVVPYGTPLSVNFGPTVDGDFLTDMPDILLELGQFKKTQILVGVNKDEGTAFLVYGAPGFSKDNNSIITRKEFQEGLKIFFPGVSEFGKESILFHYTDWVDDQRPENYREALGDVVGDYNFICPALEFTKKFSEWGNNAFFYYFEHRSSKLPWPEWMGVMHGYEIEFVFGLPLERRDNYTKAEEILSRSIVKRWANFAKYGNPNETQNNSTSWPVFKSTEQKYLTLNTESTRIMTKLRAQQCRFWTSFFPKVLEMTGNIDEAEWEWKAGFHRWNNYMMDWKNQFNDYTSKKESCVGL
human FYN Proto-Oncogene, Src family Tyrosine Kinase (Fyn), FYN (gene 2534), sequence (P06241 whole entry, looked up): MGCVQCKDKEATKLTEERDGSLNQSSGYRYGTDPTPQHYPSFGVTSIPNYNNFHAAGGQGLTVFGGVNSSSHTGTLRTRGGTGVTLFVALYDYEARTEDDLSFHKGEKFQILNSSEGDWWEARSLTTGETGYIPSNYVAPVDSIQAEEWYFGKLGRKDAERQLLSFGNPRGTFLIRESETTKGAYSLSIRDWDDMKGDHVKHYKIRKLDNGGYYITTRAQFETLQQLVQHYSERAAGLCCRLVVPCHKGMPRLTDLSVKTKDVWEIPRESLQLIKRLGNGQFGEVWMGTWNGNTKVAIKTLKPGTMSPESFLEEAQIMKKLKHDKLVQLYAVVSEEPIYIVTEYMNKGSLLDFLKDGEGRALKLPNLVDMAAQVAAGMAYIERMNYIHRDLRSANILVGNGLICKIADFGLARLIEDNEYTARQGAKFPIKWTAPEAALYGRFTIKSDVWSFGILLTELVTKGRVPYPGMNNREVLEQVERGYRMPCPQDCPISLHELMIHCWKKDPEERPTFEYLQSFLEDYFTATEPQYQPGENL
human c-Jun N-terminal Kinases (JNK2), MAPK9 (gene 5601), sequence (P45984 whole entry, looked up): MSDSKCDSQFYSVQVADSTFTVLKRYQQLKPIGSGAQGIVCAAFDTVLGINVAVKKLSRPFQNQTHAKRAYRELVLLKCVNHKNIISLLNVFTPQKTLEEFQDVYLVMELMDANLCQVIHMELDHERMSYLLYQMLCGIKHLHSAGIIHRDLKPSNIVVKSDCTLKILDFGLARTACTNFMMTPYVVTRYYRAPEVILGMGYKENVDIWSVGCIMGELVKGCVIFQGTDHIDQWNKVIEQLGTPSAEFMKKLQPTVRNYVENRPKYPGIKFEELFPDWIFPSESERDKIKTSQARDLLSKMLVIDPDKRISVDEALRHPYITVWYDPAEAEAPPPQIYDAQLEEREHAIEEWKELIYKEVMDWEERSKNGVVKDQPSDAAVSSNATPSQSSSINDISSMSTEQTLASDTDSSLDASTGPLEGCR

**Q.** Which outcome [1] does the source give for `Cc1c(C)c2c(c(C)c1O)CCC(C)(COc1ccc(CC3SC(=O)NC3=O)cc1)O2` (stereo unspecified) here?
**A.** inactive

**Q.** And the outcome [2]?
**A.** inactive

**Q.** With `COC(=O)[C@H]1[C@H]2C[C@@H]3c4[nH]c5cc(OC)ccc5c4CCN3C[C@H]2C[C@@H](OC(=O)c2cc(OC)c(OC)c(OC)c2)[C@@H]1OC` as the compound, how does the AC50 [1] read?
**A.** 24.6 µM (active)

**Q.** With `CCCCCCCCCCCCCCOS(=O)(=O)O` as the compound, how does the AC50 [1] read?
**A.** 8.15 µM (active)

**Q.** What about the AC50 [3] of the same compound?
**A.** 25.4 µM (active)

**Q.** Which outcome [4] does the source give for `O=C(NS(=O)(=O)/C=C/c1cccs1)c1ccc(F)cc1Br` here?
**A.** inactive

**Q.** How did the AC50 [2] turn out when `CCC(C)N(C)C(=O)c1cc2ccccc2c(-c2ccccc2Cl)n1` (stereo unspecified) was run?
**A.** 9.91 µM (active)

**Q.** With `CCCCCCCCCC[N+](C)(C)[O-]` as the compound, how does the outcome [4] read?
**A.** inactive

**Q.** Which results are given for `CN(C)CCCN1c2ccccc2Sc2ccc(Cl)cc21`?
**A.** AC50 [1]: 10.7 µM (active); AC50 [2]: 7.76 µM (active); outcome [4]: inactive

**Q.** Which AC50 [2] does the source give for `CN(C)C(=O)NC1(c2ccccc2)CCN(CC[C@@]2(c3ccc(F)c(F)c3)CN(C(=O)c3ccccc3)CCO2)CC1` here?
**A.** 19.1 µM (active)

**Q.** Which results are given for `COc1ccc(OC(F)(F)F)cc1CN[C@H]1CCCN[C@H]1c1ccccc1`?
**A.** AC50 [2]: 1.47 µM (active); outcome [5]: inactive; outcome [6]: inactive

**Q.** With `CN(C)C(=O)NC1(c2ccccc2)CCN(CCC[C@]2(c3ccc(Cl)c(Cl)c3)CCCN(C(=O)c3ccccc3)C2)CC1` as the compound, how does the AC50 [2] read?
**A.** 5.89 µM (active)

**Q.** What about the outcome [5] of the same compound?
**A.** inactive

**Q.** What about the outcome [6] of the same compound?
**A.** inactive

**Q.** With `CCCCC(CC)COC(=O)CCCCCCCC(=O)OCC(CC)CCCC` (stereo unspecified) as the compound, how does the AC50 [3] read?
**A.** 6.97 µM (active)

**Q.** What about the outcome [7] of the same compound?
**A.** inactive

**Q.** For `CC(C)(O)c1ccc(CNC(=O)c2cccnc2Oc2ccc(F)cc2)cc1`, which outcome [3] is on record?
**A.** inactive

**Q.** What about the outcome [6] of the same compound?
**A.** inactive

**Q.** Which AC50 [2] does the source give for `CN(C)CCCN(C)CCCN(C)C` here?
**A.** 31.8 µM (active)

**Q.** How did the outcome [4] turn out when `CS(=O)(=O)c1ccc([C@@H](C[C@H]2CCC(=O)C2)C(=O)Nc2cnccn2)cc1Cl` was run?
**A.** inactive

**Q.** For `CCc1cc(C2=C(C(=O)O)N(c3ccccc3C(F)(F)F)S(=O)(=O)c3ccccc32)cc2c1OCO2`, which AC50 [3] is on record?
**A.** 8.94 µM (active)

**Q.** And the outcome [5]?
**A.** inactive

**Q.** With `Cn1cnc2c1c(=O)[nH]c(=O)n2C` as the compound, how does the outcome [2] read?
**A.** inactive

**Q.** Which outcome [2] does the source give for `Cc1ccc(-c2cc(C(F)(F)F)nn2-c2ccc(S(N)(=O)=O)cc2)cc1` here?
**A.** inactive

**Q.** `Cc1cc(Cc2ccc(N)c(C)c2)ccc1N` was tested. Which outcome [3] did it give?
**A.** inactive

**Q.** How did the AC50 [2] turn out when `CSc1ccc(Oc2ccc(S(N)(=O)=O)cc2CN(C)C)cc1C` was run?
**A.** 0.108 µM (active)

**Q.** What does the source list for `O=C1c2c(O)cccc2Cc2cccc(O)c21`?
**A.** AC50 [3]: 4.55 µM (active); outcome [8]: inactive

**Q.** For `C#CC(O)C(CC)CCCC` (stereo unspecified), which outcome [4] is on record?
**A.** inactive

**Q.** For `O=C(N[C@@H](c1ccccc1)[C@@H]1CCCCN1)c1cccc(C(F)(F)F)c1Cl`, which AC50 [2] is on record?
**A.** 20.8 µM (active)

**Q.** `Cc1cc(SC2=C(O)C[C@@](CCc3ccc(N)cc3)(C(C)C)OC2=O)c(C(C)(C)C)cc1CO` was tested. Which AC50 [2] did it give?
**A.** 7.01 µM (active)

**Q.** And the outcome [6]?
**A.** inactive

**Q.** `CCN(CC)CCOc1ccc(C(=C(Cl)c2ccccc2)c2ccccc2)cc1` was tested. Which outcome [2] did it give?
**A.** inactive

**Q.** What about the outcome [4] of the same compound?
**A.** inactive

**Q.** And the AC50 [9]?
**A.** 33.6 µM (active)

**Q.** What about the AC50 [8] of the same compound?
**A.** 4.17 µM (active)

**Q.** Which outcome [4] does the source give for `CCCCc1nc2cccnc2n1Cc1ccc(-c2ccccc2-c2nnn[nH]2)cc1` here?
**A.** inactive

**Q.** And the AC50 [8]?
**A.** 17.2 µM (active)

**Q.** Which results are given for `O=C(O)CC(O)(CC(=O)O)C(=O)O`?
**A.** outcome [9]: inactive; outcome [10]: inactive

**Q.** Which outcome [7] does the source give for `CC(N)=O` here?
**A.** inactive

**Q.** With `CCCCCCCCCCCCCCCCO` as the compound, how does the outcome [10] read?
**A.** inactive

Source: PubChem BioAssay (EPA / NIEHS)
